# Results reported in PubChem BioAssay AID488854 (National Center for Advancing Translational Sciences (NCATS), 2010).
# Results filed as inconclusive are left out. The source made the active and inactive calls. Calls come from the whole dose curve; as a rule, active = well fitted activation curve with a large enough effect; inconclusive = small, poorly fitted or top-dose-only effect; inactive = no such curve, though single readings can be large or run the other way.
# Biological target: Lysosomal acid glucosylceramidase (Homo sapiens) (UniProt P04062)
# Test: qHTS Assay for Inhibitors and Activators of N370S glucocerebrosidase as a Potential Chaperone Treatment of Gaucher Disease: Confirmation for Probe SAR
# Settings: N370S GC spleen homogenate, 4MU-glucoside fluorescence; series mostly up to 57.5 µM
# Excerpt: NIH Chemical Genomics Center [NCGC] NIH Molecular Libraries Probe Production Centers Network [MLPCN] MLPCN Grant: MH086442-01 Assay Submitter (PI): Wei Zheng Glucocerebrosidase (GC) catalyzes the hydrolysis of beta-glucocerebroside to glucose and ceramide in lysosomes. Mutations in the glucocerebrosidase gene result in Gaucher disease, an autosomal recessive lysosomal storage disorder. Many of the mutations encountered in patients with Gaucher disease are missense alterations that may cause misfolding, decreased stability and/or mistrafficking of this lysosomal protein. […] These inhibitors include iminosugar analogs and three non-iminosugar inhibitors identified from a previous HTS of 62,000 compounds with the wild type recombinant enzyme. However, the enhancement of enzyme activity by the chaperone action of an enzyme inhibitor must be balanced against the direct inhibition of the enzyme. An enzyme activator could also function as a chaperone by binding to the enzyme and helping to correct its misfolding and mistrafficking. While activators for GC have not yet been identified, they may have better therapeutic potential than inhibitors. Therefore the discovery and development of chemical activators may provide a new strategy for the chaperone therapy. We have optimized a new assay using N370S mutant GC derived from the spleen of a Gaucher patient. […] In addition, the MLPCN compound library has expanded, which increases the chance of finding new and better probes.
# NCGC Assay Protocol Summary: This is a fluorogenic enzyme assay with 4-methylumbelliferyl-beta-D-glucopyranoside as the substrate and N370S glucocerebrosidase from human spleen homogenate as the enzyme preparation. Upon the hydrolysis of this fluorogenic substrate, the resulting product, […] which can be detected by a standard fluorescence plate reader. Data were normalized to the controls for basal activity (without enzyme) and 100% activity (with enzyme). The AC50 values were determined from concentration-response data modeled with the standard Hill equation. Assay buffer: 50 mM citric acid (titrated with potassium phosphate to pH 5.0), 100 mM potassium chloride, 10 mM sodium chloride, 1 mM magnesium chloride, 0.01% Tween-20. 1536-well assay protocol: (1) Add 2 ul/well of spleen homogenate (27 ug final) (2) Add 23 nL compounds in DMSO solution. The final titration was 0.5 nM to 58 uM. (3) Add 2 ul of substrate (1 mM final) (4) Incubate at 37C for 40 min. (5) Add 2 ul stop solution (1M NaOH and 1M Glycine mixture, pH 10) (6) Detect the assay plate in a ViewLux plate reader (PerkinElmer) with Ex=365 nm and Em=440nm. Keywords: Glucocerebrosidase, beta-glucosidase, Gaucher Disease, pharmacological chaperone, chaperone therapy, high throughput screening, glucocerebrosidase inhibitor, MLSMR, MLSCN, NIH Roadmap, qHTS and NCGC
# Sequence of Lysosomal acid glucosylceramidase (Homo sapiens) (P04062 whole entry N409S): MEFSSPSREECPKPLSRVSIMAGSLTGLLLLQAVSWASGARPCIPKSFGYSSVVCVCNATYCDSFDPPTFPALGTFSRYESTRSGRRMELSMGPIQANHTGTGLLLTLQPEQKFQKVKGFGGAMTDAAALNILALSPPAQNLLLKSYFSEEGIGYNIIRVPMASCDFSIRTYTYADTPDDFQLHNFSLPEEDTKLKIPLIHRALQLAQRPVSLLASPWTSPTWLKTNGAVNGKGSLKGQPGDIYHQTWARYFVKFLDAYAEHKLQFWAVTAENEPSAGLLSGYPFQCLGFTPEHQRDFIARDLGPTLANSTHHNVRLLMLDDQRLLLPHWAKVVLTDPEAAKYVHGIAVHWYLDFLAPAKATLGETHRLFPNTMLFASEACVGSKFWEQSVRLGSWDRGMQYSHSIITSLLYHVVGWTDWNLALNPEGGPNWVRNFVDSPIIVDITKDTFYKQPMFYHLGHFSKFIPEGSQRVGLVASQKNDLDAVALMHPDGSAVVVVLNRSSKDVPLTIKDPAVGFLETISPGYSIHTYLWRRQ
row,SMILES,Potency
1,COc1ccc(NC(=O)c2cnn3c(C)cc(C)nc23)cc1F,0.819 µM (active)
2,Cc1cc(C)n2ncc(C(=O)Nc3ccc(Br)cc3)c2n1,2.31 µM (active)
3,COc1ccc(NC(=O)c2cnn3c(C)cc(C)nc23)cc1Cl,2.06 µM (active)
4,Cc1ccc(NC(=O)c2cnn3c(C)cc(C)nc23)cc1,3.26 µM (active)
5,Cc1cc(C)n2ncc(C(=O)NCC(C)C)c2n1,25.9 µM (active)
6,CCc1ccc(NC(=O)c2cnn3c(C)cc(C)nc23)cc1,4.11 µM (active)
7,OC[C@H]1CNC[C@@H](O)[C@@H]1O,inactive
8,Cc1cc(C)n2ncc(C(=O)NCc3ccco3)c2n1,41.1 µM (active)
9,O=C(Nc1ccc2c(c1)CCC2)c1cnn2c1NC(=C1CC1)C=C2C(F)F,3.98 µM (active)
10,Cc1cc(C)n2ncc(C(=O)Nc3ccc4c(c3)OCO4)c2n1,6.51 µM (active)
11,Cc1cc(C)n2ncc(C(=O)Nc3ccccc3Sc3ccccc3)c2n1,18.3 µM (active)
12,C#Cc1ccc(NC(=O)c2cnn3c(C)cc(C)nc23)cc1,0.366 µM (active)
13,CC(=O)Nc1ccc(NC(=O)c2cnn3c(C)cc(C)nc23)cc1,inactive
14,Cc1cc(C)n2ncc(C(=O)Nc3ccc4c(c3)OCCO4)c2n1,5.8 µM (active)
15,O=C(NC1CCCCC1)c1cnn2c1NC(=C1CC1)C=C2C(F)F,12.6 µM (active)
16,Cc1cc(C)n2ncc(C(=O)NCc3ccccc3)c2n1,32.6 µM (active)
17,Cc1cc(C)n2ncc(C(=O)Nc3ccccc3)c2n1,5.17 µM (active)
18,O=C(Nc1ccccc1Sc1ccccc1)c1cnn2c1NC(=C1CC1)C=C2C(F)(F)F,14.1 µM (active)
19,Cc1cc(-c2ccccc2)nc2c(C(=O)Nc3ccc4c(c3)CCC4)cnn12,8.19 µM (active)
20,Cc1cc(C)n2ncc(C(=O)Nc3ccccc3C)c2n1,16.3 µM (active)

row,SMILES,Potency
1,Cc1cc(C)n2ncc(C(=O)Nc3ccc4c(c3)CCC4)c2n1,3.26 µM (active)
2,Cc1cc(C)n2ncc(C(=O)Nc3ccc(C(F)(F)F)cc3)c2n1,2.06 µM (active)
3,Cc1cccc(NC(=O)c2cnn3c(C)cc(C)nc23)c1,3.66 µM (active)
4,Cc1cc(C)n2ncc(C(=O)Nc3ccc(S(C)(=O)=O)cc3)c2n1,inactive
5,O=C(Nc1ccccc1Sc1ccccc1)c1cnn2c1NC(=C1CC1)C=C2C(F)F,4.61 µM (active)
6,Cc1cc(C)n2ncc(C(=O)Nc3cccc(C(F)(F)F)c3)c2n1,6.51 µM (active)
7,Cc1cc(C)n2ncc(C(=O)Nc3ccncc3)c2n1,inactive
8,Cc1cc(C)n2ncc(C(=O)Nc3cc(Cl)cc(Cl)c3)c2n1,25.9 µM (active)
9,Cc1cc(C)n2ncc(C(=O)Nc3ccc(C)c(C)c3)c2n1,1.46 µM (active)
10,CC(=O)Nc1ccccc1NC(=O)c1cnn2c(C)cc(C)nc12,inactive
11,Cc1ccc(NC(=O)c2cnn3c(C)cc(C)nc23)c(C)c1,10.3 µM (active)
12,Cc1cc(-c2ccccc2)n2ncc(C(=O)Nc3ccc(Cl)c(Cl)c3)c2n1,inactive
13,Cc1cc(C)n2ncc(C(=O)Nc3cccc(C#N)c3)c2n1,inactive
14,COc1ccc(NC(=O)c2cnn3c(-c4ccccc4)cc(C)nc23)cc1,inactive
15,Cc1cc(C)n2ncc(C(=O)NC3CCCCC3)c2n1,13 µM (active)
16,Cc1cc(-c2ccccc2)n2ncc(C(=O)Nc3ccccc3Sc3ccccc3)c2n1,inactive
17,CC(=O)c1cccc(NC(=O)c2cnn3c(C)cc(C)nc23)c1,25.9 µM (active)
18,Cc1cc(-c2ccccc2)nc2c(C(=O)Nc3ccc(Cl)c(Cl)c3)cnn12,6.51 µM (active)
19,Cc1cc(C)n2ncc(C(=O)NC(C)C)c2n1,inactive
20,Cc1cc(C)n2ncc(C(=O)Nc3ccc(Cl)c(Cl)c3)c2n1,3.66 µM (active)
